Measurements taken from PubChem BioAssay (EPA / NIEHS).
Activity calls are given as the source filed them. The calls were made as follows: active = hit-call score of the fitted dose curve at least 0.9, where 1 is the maximum; inactive = score below 0.9.

Target: Transcription factor Sp1 (Homo sapiens) (UniProt P08047)
Assay: ATG_Sp1_CIS: Attagene CIS-FACTORIAL HepG2 Assay for human Specificity Protein 1 (Sp1) (AID 2282961)
Conditions: HepG2 Sp1 cis-reporter transcription, actives raise or lower the signal
Method: ATG_CIS is a cell-based, multiplexed-readout assay that uses HepG2, a human liver cell line, with measurements taken at 24 hours after chemical dosing in a 24-well plate.ATG_Sp1_CIS is one of 52 assay component(s) measured or calculated from the ATG_CIS assay. It is designed to make measurements of mRNA induction, a form of inducible reporter, as detected with fluorescence intensity signals by Reverse transcription polymerase chain reaction (RT-PCR) and Capillary electrophoresis technology.Data from the assay component ATG_Sp1_CIS was analyzed into 1 assay endpoint. This assay endpoint, ATG_Sp1_CIS, was analyzed with bidirectional fitting relative to DMSO as the negative control and baseline of activity. Using a type of inducible reporter, measures of mRNA for gain or loss-of-signal activity can be used to understand the reporter gene at the transcription factor-level as they relate to the gene SP1. Furthermore, this assay endpoint can be referred to as a primary readout, because this assay has produced multiple assay endpoints where this one serves a reporter gene function. To generalize the intended target to other relatable targets, this assay endpoint is annotated to the dna binding intended target family, where the subfamily is zinc finger.
Human liver HepG2 cells are transiently transfected with multiple reporter transcription units (MRTUs) in 6-well plates using FuGene 6 reagent (Roche; 3 ml FuGene/1 mg DNA). The MRTU constructs are regulated by a cis-regulating element (promoter). […] A major difference between the CIS and TRANS system is that in CIS activities of endogenous TFs are measured, whereas the TRANS assay evaluates changes in activities of exogenous, chimeric NR-Gal4 proteins. […] At the end of 24 hour incubation, total RNA was isolated using TriZol reagent (Invitrogen). The isolated RNA is then reverse-transcribed using oligo(dT) primer and Mo-MLV reverse transcriptase (Invitrogen) with DNAse I (Ambion) treatment for 30 min. The one-tenth of the produced cDNA was amplified by PCR using Taq DNA polymerase (Invitrogen) and two reporter sequence-specific primers. The PCR products were fluorescently labeled by primer extension with 6-arboxyfluorescein (6-FAM) 5'-labeled reporter sequence-specific primer (2 min at 95 C, 20 s at 68 C and 10 min at 72 C) and these products were digested with 5U of HpaI (New England Biolabs) for 2h at 37 C. The fragments were purified using Qiaquick PCR columns (Qiagen), analyzed on an ABI 3130xL genetic analyzer (Applied Biosystems) with peak positions identified by using a set of X-rhodamine (ROX)-labeled MapMarker1000 molecular weight standards (BioVentures). The raw capillary electrophoresis data was processed using Attagraph software (Attagene).

Chain of Transcription factor Sp1 (Homo sapiens) (P08047 whole entry, looked up): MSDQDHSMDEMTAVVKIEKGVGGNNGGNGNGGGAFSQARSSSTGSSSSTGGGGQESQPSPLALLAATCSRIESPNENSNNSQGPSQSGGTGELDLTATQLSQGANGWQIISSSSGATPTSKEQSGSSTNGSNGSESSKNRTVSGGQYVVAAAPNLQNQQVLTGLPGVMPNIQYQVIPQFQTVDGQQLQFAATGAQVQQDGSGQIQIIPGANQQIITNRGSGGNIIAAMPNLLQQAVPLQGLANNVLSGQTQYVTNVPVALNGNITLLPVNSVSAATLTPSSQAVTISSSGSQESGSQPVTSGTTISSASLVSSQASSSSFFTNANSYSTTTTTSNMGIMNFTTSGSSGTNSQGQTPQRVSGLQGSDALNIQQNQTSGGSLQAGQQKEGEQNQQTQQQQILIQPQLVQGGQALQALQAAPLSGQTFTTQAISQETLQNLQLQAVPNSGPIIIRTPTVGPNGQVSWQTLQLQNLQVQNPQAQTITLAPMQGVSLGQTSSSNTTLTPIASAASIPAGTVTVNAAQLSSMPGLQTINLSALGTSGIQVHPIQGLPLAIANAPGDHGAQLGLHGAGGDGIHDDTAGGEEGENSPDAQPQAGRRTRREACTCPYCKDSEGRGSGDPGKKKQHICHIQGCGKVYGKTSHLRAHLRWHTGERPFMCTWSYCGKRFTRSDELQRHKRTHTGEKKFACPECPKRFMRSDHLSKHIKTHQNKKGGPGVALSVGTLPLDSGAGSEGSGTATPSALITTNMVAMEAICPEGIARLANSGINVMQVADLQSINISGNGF

outcome, inactive:
COc1ccc(C(Cl)=C(c2ccc(OC)cc2)c2ccc(OC)cc2)cc1, Oc1ccc(Cl)cc1Cc1cc(Cl)ccc1O, CCCCCCCC[N+](C)(CCCCCCCC)CCCCCCCC, CN(C)c1ccc(C(=N)c2ccc(N(C)C)cc2)cc1, O=C(O)CC(C(=O)O)C(CC(=O)O)C(=O)O (stereo not given), CC(C)(C)c1ccc(N)cc1, COCCOCCOCCOCCOC, CC(=O)c1ccc2c(c1)CCCC2, CCCCCCCCCCOS(=O)(=O)O, CCN(Cc1cccc(S(=O)(=O)O)c1)c1ccc(C(=C2C=CC(=[N+](CC)Cc3cccc(S(=O)(=O)[O-])c3)C=C2)c2ccccc2)cc1, FC(F)(F)C(=NOCC1OCCO1)c1ccc(Cl)cc1, CC(C)CCCC(C)CC=O (stereo not given), CCCC(C)CCC(C)=O (stereo not given), CCOC(=O)[C@H](C)O, COC(F)(F)C(F)(C(F)(F)F)C(F)(F)F, O=C1CCC(=O)N1Cl, N[C@H]1C(O)O[C@H](CO)[C@H](O)[C@@H]1O (stereo not given in full), COC(=O)c1ccc2cc(C(=O)OC)ccc2c1, Clc1nc2ccccc2s1, Cn1c([N+](=O)[O-])cnc1COC(N)=O, C=CC(C)(C)C, C=C(C)[C@@H]1CCC2=CCC[C@@H](C)[C@]2(C)C1, FC(F)=C(F)OC(F)(F)C(F)(F)C(F)(F)F, CC(=O)[C@@]1(O)CC[C@H]2[C@@H]3C[C@H](C)C4=CC(=O)C=C[C@]4(C)[C@@]3(F)[C@@H](O)C[C@@]21C, Cc1cc(C)c(C)cc1C, CCCCC(CC)COC(=O)c1ccccc1O (stereo not given), C=CCOc1c(Br)cc(Br)cc1Br, CC=CC(F)(F)C(F)(F)C(F)(F)F, CC1=NC(C)OC1C (stereo not given), O=C1C=CC(=O)O1, C=C[C@](C)(O)CC[C@@H]1[C@@]2(C)CCCC(C)(C)[C@@H]2CC[C@@]1(C)O, CC(C)(C)C(=O)CCc1ccc(Cl)cc1, Cc1ccc(C2OC[C@@H]3OC(c4ccc(C)cc4)O[C@H]([C@H](O)CO)[C@@H]3O2)cc1 (stereo not given in full), CC/C=C\C/C=C\C/C=C\CCCCCCCC(=O)O, CCCCCCCCCCCCCCCC(=O)OCC, CC(=O)Oc1ccc(C)cc1, O=C1c2cccc(O)c2C(=O)c2c(O)cc(CO)cc21, CNC(=S)N(C)C, CC(=O)Oc1ccc(C(C)=O)cc1, C=CCCCCCCCCC(=O)OCCCC
